Measured values as given in PubChem BioAssay.
The source made the active and inactive calls.

Legend:
[1] = test system: PRMT1 (protein arginine N-methyltransferase 1); experiment: PRMT1 binders on small-molecule microarrays, primary screen, biochemical, small-molecule microarray, 635 nm fluorescence (AID 1088); conditions: small-molecule microarray binding, higher = more signal;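 further: binding of Prmt1 protein to compounds spotted on small-molecule microarray slides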
[2] = yeast growth modulation, basal conditions, primary screen, YJM789 clinical isolate, OD600, 24 h (AID 1089);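 further: growth of clinical yeast isolate S. cerevisiae YJM 789 seeded 1000 cells per well; test concentration not given here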; conditions: S. cerevisiae YJM789 growth, higher = more signal, called active from +8 up or from −8 down
[3] = fission yeast growth modulation, primary screen, strain 972, OD600, 24 h, no modulator (AID 1090);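 further: basal condition with compound alone and no growth modifier present; test concentration not given here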; conditions: S. pombe 972 growth, higher = more signal, called active from +8 up or from −8 down
[4] = S. cerevisiae growth modulation with rapamycin, primary screen, strain BY4716, OD600, 96 h (AID 1091); conditions: higher = more signal, called active from +8 up or from −8 down; further: test concentration not given here
[5] = target: Torsin-1A-interacting protein 2 (Homo sapiens) (UniProt Q8NFQ8); experiment: LULL1 binders on small-molecule microarray, primary screen, cell lysate, human LULL1 lysate, 635/667 nm fluorescence (AID 1092); conditions: hLULL1 lysate binding, 635 nm fluorescence, higher = more signal;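 further: probe is lysate of COS7 cells overexpressing human LULL1; score merges per-feature 667 nm fluorescence with signal-to-noise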
Sequence of Torsin-1A-interacting protein 2 (Homo sapiens) (Q8NFQ8 whole entry, looked up): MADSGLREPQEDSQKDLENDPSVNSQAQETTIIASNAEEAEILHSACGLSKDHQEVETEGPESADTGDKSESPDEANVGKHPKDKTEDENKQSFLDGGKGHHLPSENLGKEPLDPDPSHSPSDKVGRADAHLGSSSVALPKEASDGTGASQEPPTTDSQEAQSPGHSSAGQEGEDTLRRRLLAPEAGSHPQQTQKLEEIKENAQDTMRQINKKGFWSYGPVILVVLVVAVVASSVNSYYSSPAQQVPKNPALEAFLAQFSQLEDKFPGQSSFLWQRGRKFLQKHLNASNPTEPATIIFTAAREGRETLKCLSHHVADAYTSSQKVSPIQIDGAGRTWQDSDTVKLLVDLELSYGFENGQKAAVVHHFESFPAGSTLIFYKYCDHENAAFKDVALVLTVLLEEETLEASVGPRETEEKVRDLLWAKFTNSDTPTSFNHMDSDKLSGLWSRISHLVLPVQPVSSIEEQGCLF

[6] = E. coli growth modulation, two-sided OD650, primary screen, E. coli filamentation project, strain DRC41, 24 h (AID 1093); conditions: OD650, 24 h, higher = more signal, called active from +8 up or from −8 down;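 further: MC1000 strain lacking acrAB efflux and sulA so SOS filamentation is blocked; test concentration not given here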
[7] = small-molecule microarray binders of probe aLefty2, primary screen, biochemical, biotinylated probe, 635/667 nm fluorescence (AID 1094); conditions: higher = more signal;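 further: score merges spot fluorescence near 667 nm with spot signal-to-noise ratio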
[8] = test system: Noggin (protein binding on small-molecule microarray); experiment: Noggin binders on small-molecule microarray, primary screen, biochemical, 635/667 nm fluorescence (AID 1095); conditions: 635 nm fluorescence, higher = more signal;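 further: score merges 667 nm feature fluorescence with signal to noise over triplicate slides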
[9] = target: Neurogenic locus notch homolog protein 3 (Homo sapiens) (UniProt Q9UM47); experiment: NOTCH3 binders on small-molecule microarray, primary screen, biochemical, 635/667 nm fluorescence (AID 1096); conditions: NOTCH3 binding, 635 nm fluorescence, higher = more signal
Sequence of Neurogenic locus notch homolog protein 3 (Homo sapiens) (Q9UM47 whole entry, looked up): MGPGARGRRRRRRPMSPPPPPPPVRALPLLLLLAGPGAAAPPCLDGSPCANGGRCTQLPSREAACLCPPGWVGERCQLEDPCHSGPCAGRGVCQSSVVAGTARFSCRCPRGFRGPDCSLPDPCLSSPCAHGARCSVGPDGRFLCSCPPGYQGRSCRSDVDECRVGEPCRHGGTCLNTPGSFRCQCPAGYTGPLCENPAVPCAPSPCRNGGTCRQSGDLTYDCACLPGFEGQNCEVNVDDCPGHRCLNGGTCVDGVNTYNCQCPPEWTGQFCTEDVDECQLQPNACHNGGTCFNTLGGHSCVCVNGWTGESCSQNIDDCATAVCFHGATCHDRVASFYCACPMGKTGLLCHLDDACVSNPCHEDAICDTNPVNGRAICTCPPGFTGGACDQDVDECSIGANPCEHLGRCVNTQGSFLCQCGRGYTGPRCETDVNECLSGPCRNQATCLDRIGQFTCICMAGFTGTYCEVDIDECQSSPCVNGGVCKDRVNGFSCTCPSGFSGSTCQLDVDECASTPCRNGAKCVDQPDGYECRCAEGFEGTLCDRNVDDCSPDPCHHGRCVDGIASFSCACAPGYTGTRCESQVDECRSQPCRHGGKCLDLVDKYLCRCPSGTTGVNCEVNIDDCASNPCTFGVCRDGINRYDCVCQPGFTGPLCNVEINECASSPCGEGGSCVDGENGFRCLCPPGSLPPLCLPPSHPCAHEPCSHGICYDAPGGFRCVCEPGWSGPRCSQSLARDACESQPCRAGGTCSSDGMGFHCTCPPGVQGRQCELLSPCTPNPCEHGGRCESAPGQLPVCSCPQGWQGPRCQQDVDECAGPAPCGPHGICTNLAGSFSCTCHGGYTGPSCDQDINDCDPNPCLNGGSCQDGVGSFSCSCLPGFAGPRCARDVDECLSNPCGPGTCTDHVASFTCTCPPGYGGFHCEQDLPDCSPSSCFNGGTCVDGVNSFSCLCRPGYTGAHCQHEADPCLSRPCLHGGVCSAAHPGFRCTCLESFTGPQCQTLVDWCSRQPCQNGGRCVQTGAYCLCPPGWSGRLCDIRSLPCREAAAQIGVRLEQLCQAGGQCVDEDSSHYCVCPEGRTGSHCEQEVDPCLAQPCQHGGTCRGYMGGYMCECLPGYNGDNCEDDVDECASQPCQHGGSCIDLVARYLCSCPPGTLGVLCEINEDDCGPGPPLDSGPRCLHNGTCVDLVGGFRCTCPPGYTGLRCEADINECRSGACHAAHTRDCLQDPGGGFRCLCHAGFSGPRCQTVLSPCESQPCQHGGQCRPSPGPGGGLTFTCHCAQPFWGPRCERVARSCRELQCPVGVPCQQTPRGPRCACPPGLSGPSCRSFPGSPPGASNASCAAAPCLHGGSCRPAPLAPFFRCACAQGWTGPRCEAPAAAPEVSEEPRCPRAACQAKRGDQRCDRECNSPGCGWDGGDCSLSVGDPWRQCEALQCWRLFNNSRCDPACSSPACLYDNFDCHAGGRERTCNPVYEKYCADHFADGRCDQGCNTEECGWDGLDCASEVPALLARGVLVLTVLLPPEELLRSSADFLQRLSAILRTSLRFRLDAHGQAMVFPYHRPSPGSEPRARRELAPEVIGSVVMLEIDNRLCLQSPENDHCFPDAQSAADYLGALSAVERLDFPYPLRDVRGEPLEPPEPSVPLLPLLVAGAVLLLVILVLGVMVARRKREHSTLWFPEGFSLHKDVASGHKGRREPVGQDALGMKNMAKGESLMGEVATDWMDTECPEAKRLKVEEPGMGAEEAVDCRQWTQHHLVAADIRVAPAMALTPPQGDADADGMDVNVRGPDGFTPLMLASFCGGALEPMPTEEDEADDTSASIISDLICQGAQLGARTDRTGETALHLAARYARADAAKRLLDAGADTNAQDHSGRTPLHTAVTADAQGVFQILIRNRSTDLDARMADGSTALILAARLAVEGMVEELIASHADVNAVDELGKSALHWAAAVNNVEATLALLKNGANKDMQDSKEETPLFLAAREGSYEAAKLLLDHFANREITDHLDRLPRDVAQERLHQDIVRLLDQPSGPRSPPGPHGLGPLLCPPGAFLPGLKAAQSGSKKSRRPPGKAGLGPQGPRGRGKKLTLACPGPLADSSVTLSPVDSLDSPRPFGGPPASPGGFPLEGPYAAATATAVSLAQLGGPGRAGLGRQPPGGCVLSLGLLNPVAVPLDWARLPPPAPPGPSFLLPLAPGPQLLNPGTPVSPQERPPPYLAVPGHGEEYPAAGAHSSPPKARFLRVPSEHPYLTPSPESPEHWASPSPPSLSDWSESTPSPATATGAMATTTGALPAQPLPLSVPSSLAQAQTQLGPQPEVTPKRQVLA

[10] = small-molecule microarray binders of probe aEGFR, primary screen, biochemical, biotinylated probe, 635/667 nm fluorescence (AID 1097); conditions: higher = more signal;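 further: probe is a biotinylated anti-EGFR antibody binding compounds printed on slides; score combines fluorescence near 667 nm and signal to noise of each spot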
[11] = test system: Plasmodium falciparum Sir2 (PF13_0152, Sir2A); experiment: pfSir2 binders on small-molecule microarrays, primary screen, biochemical, small-molecule microarray, 635 nm fluorescence (AID 1098); conditions: small-molecule microarray binding, fluorescence 635 nm; higher = more signal;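 further: score merges spot fluorescence intensity with its signal-to-noise ratio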
[12] = small-molecule microarray binders of probe aDKK1, primary screen, biochemical, biotinylated probe, 635/667 nm fluorescence (AID 1099); conditions: higher = more signal;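 further: score merges 667nm spot fluorescence with signal to noise across triplicate slides; reference of the scale not given here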
[13] = small-molecule microarray binders of probe aCHRDL2, primary screen, biochemical, biotinylated probe, 635/667 nm fluorescence (AID 1100); conditions: higher = more signal
[14] = splicing luciferase reporter signal modulators, primary screen, spliceosome inhibition project, cell-based, HEK293, splice +/- reporter (AID 1101); conditions: luminescence, 24 h, higher = more signal, called active from +8 up or from −8 down;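 further: HEK293 cells carrying a splicing-competent luciferase reporter gene; test concentration not given here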
[15] = target: Fibroblast growth factor 10 (Homo sapiens) (UniProt O15520); experiment: FGF10 binders on small-molecule microarrays, primary screen, biochemical, small-molecule microarray, 635 nm fluorescence (AID 1102); conditions: FGF10 binding, fluorescence 635 nm, higher = more signal
Sequence of Fibroblast growth factor 10 (Homo sapiens) (O15520 whole entry, looked up): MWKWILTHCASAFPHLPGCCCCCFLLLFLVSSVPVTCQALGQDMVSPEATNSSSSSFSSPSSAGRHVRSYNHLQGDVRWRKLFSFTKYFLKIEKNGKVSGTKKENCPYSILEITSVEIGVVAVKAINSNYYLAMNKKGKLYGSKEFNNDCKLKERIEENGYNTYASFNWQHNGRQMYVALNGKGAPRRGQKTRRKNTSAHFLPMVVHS

[16] = test system: glycogen synthase kinase-3 (GSK3A per assay name; protocol says GSK3B); experiment: GSK3 binders on small-molecule microarrays, primary screen, biochemical, small-molecule microarray, 635 nm fluorescence, GSK3A (AID 1103); conditions: small-molecule microarray binding, fluorescence 635 nm; higher = more signal; further: the record names both GSK3A and GSK3B
[17] = target: Epidermal growth factor receptor (Homo sapiens) (UniProt P00533); experiment: EGFR binders on small-molecule microarrays, primary screen, biochemical, small-molecule microarray, 635 nm fluorescence (AID 1104); conditions: EGFR binding, higher = more signal;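 further: score merges 667 nm emission intensity with spot signal to noise over triplicate slides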
Sequence of Epidermal growth factor receptor (Homo sapiens) (P00533 whole entry, looked up): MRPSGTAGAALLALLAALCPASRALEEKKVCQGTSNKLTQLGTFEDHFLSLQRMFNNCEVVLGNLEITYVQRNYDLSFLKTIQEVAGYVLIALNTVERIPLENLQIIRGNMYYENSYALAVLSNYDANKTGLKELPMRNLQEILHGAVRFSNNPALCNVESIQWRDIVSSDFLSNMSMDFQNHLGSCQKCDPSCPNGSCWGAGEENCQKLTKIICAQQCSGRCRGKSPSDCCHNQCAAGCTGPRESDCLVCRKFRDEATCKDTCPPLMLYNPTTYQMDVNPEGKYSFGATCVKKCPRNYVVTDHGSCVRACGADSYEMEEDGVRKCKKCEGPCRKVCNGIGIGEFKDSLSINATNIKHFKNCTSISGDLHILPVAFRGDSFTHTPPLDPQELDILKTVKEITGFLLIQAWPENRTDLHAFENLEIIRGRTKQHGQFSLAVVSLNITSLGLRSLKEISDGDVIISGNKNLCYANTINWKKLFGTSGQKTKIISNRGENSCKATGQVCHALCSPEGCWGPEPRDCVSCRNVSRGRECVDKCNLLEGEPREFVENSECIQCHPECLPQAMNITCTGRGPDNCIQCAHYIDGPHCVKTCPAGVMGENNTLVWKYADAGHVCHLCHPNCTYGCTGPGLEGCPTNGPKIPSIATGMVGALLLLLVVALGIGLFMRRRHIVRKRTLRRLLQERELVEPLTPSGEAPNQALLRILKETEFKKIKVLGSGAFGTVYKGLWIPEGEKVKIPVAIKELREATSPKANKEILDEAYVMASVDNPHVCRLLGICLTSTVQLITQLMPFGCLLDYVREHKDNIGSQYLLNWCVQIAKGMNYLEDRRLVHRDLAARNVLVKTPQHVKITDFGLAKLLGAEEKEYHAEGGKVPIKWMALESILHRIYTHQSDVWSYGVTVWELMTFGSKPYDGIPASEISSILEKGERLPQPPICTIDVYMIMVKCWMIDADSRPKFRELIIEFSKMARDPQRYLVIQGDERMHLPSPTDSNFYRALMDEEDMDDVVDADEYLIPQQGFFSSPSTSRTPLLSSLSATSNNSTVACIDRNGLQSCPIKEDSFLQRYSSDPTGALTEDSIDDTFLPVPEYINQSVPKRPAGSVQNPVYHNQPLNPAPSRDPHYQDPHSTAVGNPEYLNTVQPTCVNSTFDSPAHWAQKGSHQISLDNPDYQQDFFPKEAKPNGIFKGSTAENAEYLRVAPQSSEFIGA

[18] = target: Follistatin-related protein 3 (Homo sapiens) (UniProt O95633); experiment: FSTL3 binders on small-molecule microarrays, primary screen, biochemical, small-molecule microarray, 635 nm fluorescence (AID 1105); conditions: FSTL3 binding, higher = more signal;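 further: score merges emission near 667 nm and signal to noise per printed spot across three slides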
Sequence of Follistatin-related protein 3 (Homo sapiens) (O95633 whole entry, looked up): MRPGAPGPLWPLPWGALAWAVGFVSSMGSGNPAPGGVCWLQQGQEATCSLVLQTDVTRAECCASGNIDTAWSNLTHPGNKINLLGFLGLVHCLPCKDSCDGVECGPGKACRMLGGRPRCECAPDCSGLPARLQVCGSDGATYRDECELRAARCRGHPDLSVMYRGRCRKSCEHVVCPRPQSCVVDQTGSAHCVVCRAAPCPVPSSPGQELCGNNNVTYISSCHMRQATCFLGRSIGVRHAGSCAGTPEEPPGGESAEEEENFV

[19] = target: Dickkopf-related protein 1 (Homo sapiens) (UniProt O94907); experiment: DKK1 binders on small-molecule microarrays, primary screen, biochemical, small-molecule microarray, 635 nm fluorescence scan (AID 1106); conditions: DKK1 binding, higher = more signal;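 further: score merges emission near 667 nm with signal to noise over three replicate slides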
Sequence of Dickkopf-related protein 1 (Homo sapiens) (O94907 whole entry, looked up): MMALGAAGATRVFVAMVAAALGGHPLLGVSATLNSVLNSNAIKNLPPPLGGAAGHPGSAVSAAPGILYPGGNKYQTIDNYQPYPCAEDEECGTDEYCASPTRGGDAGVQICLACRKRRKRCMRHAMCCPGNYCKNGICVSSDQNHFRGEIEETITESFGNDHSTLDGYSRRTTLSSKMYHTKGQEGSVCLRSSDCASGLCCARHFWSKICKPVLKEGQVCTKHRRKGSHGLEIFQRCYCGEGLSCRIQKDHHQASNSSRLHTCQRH

[20] = test system: Inhibin beta A chain (activin A); experiment: INHBA (activin A) binders on microarrays, primary screen, biochemical, small-molecule microarray, 635 nm fluorescence scan (AID 1107); conditions: small-molecule microarray binding, higher = more signal;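 further: mouse activin A protein probed at 4.33 µg/mL on printed slides; score merges bound-protein fluorescence near 667 nm with spot signal-to-noise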

Compound	composite z-score [1]	z-score [2]	z-score [3]	z-score [4]	composite z-score [5]	z-score [6]	composite z-score [7]	composite z-score [8]	composite z-score [9]	composite z-score [10]	composite z-score [11]	composite z-score [12]	composite z-score [13]	z-score [14]	composite z-score [15]	composite z-score [16]	composite z-score [17]	composite z-score [18]	composite z-score [19]	composite z-score [20]
COc1ccc([Si](C)(C)[C@H]2[C@H](CCO)O[C@@]3(C(=O)N(Cc4ccc(N5C(=O)COc6ccccc65)cc4)c4ccccc43)[C@@H]2C)cc1	1.06	0.223 (inactive)	-0.379 (inactive)	25.3 (active)	1.31	-0.132 (inactive)	-0.0796	-0.6	-0.0154	-0.222	0.0297	-0.0813	0.812	-1.15 (inactive)	-0.712	-1.01	-0.95	-0.534	-0.297	-0.515
CN1C(=O)C2C=CC(C(O)c3ccc(-c4ccccc4)s3)N(N(c3ccccc3)c3ccccc3)C2C1=O (stereo not given)	0.668	0.187 (inactive)	0.947 (inactive)	1.33 (inactive)	1.93	-0.422 (inactive)	0.164	-0.132	1.12	-0.0003	0.61	0.818	0.798	0.214 (inactive)	0.186	0.724	-0.0198	0.338	0.0129	1.18
O=C1c2ccccc2[C@@]2(Cc3ccccc3N(CC(F)(F)F)C2=O)[C@H](c2ccc(CO)cc2)N1Cc1ccccc1Cl	1.22	-0.146 (inactive)	-0.172 (inactive)	-1.62 (inactive)	-0.0577	0.0194 (inactive)	-0.159	0.476	-0.0169	-0.118	0.0888	-0.237	-0.524	-0.311 (inactive)	0.466	0.612	0.509	0.725	0.558	0.531
O=C1OCC=C[C@H]2OC34C=CCN(CCN5CCOCC5)C(=O)[C@H]3N(CCCO)C(=O)[C@@H]4[C@@H]12 (stereo not given in full)	-0.102	0.0736 (inactive)	-0.454 (inactive)	0.238 (inactive)	0.477	0.681 (inactive)	-0.208	0.219	0.314	-0.128	0.112	-0.218	-0.0654	-1.52 (inactive)	-0.116	0.394	-0.0604	0.292	0.163	0.715
CCCCN1CC=CC23O[C@@H]4C=CCOC(=O)[C@@H]4[C@H]2C(=O)N(CCCCCO)[C@@H]3C1=O (stereo not given in full)	-0.0902	-0.404 (inactive)	-0.244 (inactive)	-0.279 (inactive)	3.04	1.34 (inactive)	0.0695	-0.929	-0.445	-0.268	1.15	-0.159	0.641	-0.248 (inactive)	-0.828	-0.656	-0.945	-1.39	-1.03	-0.0355
COC(=O)[C@@]1(Cc2ccccc2)[C@H]2c3cc(C(=O)N4CCCC4)n(Cc4cccc5ccccc45)c3C[C@H]2CN1C(=O)c1ccccc1	-1.59	0.506 (inactive)	1.56 (inactive)	1.43 (inactive)	2.54	-0.395 (inactive)	1.29	-0.685	0.943	0.891	0.473	2.15	1.44	-1.33 (inactive)	0.664	-0.348	0.0512	0.272	-0.922	1.07
COc1ccc(C(O)C2C=CC3C(=O)N(c4ccccc4)C(=O)C3N2Nc2ccccc2F)cc1OCc1ccccc1 (stereo not given)	0.946	-0.306 (inactive)	0.754 (inactive)	1 (inactive)	2.94	-0.994 (inactive)	0.312	-0.0436	0.386	0.308	1.21	1.21	1.08	0.249 (inactive)	0.771	0.693	0.0115	0.711	-0.633	1.35
COC(=O)C=C(CC(O)c1cccc(Cl)c1)OC (stereo not given)	0.0922	-4.19 (inactive)	-10.8 (active)	-1.02 (inactive)	2.4	0.0753 (inactive)	1.06	-0.309	-0.547	0.115	-0.02	1.5	0.48	-1.12 (inactive)	0.182	-0.134	-0.485	-0.374	-0.186	1.14
Cc1ccc(S[C@]2(C(=O)NC3CC3)CC(=O)N(C3Cc4ccccc4C3)[C@@H]2c2ccc(CO)cc2)cc1	1.38	-2.31 (inactive)	-0.945 (inactive)	-1.13 (inactive)	3.08	2.12 (inactive)	-0.0533	-0.878	0.19	-0.221	1.65	0.245	0.806	-0.983 (inactive)	-0.451	-0.15	-0.876	-0.809	-1.02	-0.139
C=CCN(Cc1ccccc1)C(=O)C(c1cccs1)N(CCOCCO)C(=O)/C=C\C(=O)O (stereo not given)	-0.785	-2.16 (inactive)	0.0374 (inactive)	-1.01 (inactive)	1.2	2.25 (inactive)	-0.0555	-2.41	-1.7	-0.329	0.342	0.179	0.251	-1.62 (inactive)	-2.23	-0.869	-2.04	-1.27	-2.6	-2.43
